# Most compounds without a hit are left out; they make up all but 17% or so of the library.
# TDP1 cell CPT: growth inhibition of DT40 Tdp1-/-;hTDP1 cells with camptothecin (screen for TDP1 inhibitors); AID 686979; actives 12% (n = 420,000); Potency, µM (highest dose often 46.2 µM), usual class: inhibitors; chicken DT40 Tdp1-/-;hTDP1 cells + 20 nM CPT, ATP luminescence, 48 h; note: nearly all actives have a fitted effect of over 55% in size
#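 Chicken DT40 Tdp1-/- cells complemented with human TDP1, 400 cells/well, exposed to compounds plus 20 nM camptothecin for at least 48 h at 37 C; viability read as ATP content by CellTiter-Glo luminescence.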
# HepG2 viability: HepG2 cytotoxicity, counter-screen for TGF-b inhibitors; HepG2 CAGA-GFP viability, ATP luminescence, 18 h; Potency, µM (highest dose often 46.1 µM), most hits filed as cytotoxic; AID 588856; actives 0.76% (n = 410,000)
#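 CellTiter-Glo luminescence gave cytotoxicity after 18 hours at 37 degrees C. The cells were HepG2 CAGA-GFP in 1% FBS DMEM, stimulated with 500 pg/mL TGF-beta after compound addition. %Activity was normalised to no-cell wells (complete cell-killing) and DMSO (no toxicity), and curves were fitted and classified.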
# ATXN2 expr inh: inhibitors of ATXN2 expression | HEK-293 ATXN2-luciferase reporter, luminescence, 24 h | Potency, µM (doses to about 57 µM), most hits filed as inhibitors | actives 0.72% (n = 360,000); note: nearly all actives have a fitted effect of over 55% in size
#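 ATXN2-luciferase reporter cells (luciferase flanked by upstream and downstream ATXN2 gene portions) were treated 24 h at 37 °C with compounds at up to 57 uM. SteadyGlo luminescence gave expression; GF-AFC fluorescence gave viability.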
# TDP1 cell noCPT: qHTS for Inhibitors of human tyrosyl-DNA phosphodiesterase 1 (TDP1): qHTS in cells in absence of CPT; DT40 Tdp1-/- hTDP1 cells, no CPT, ATP luminescence, 48 h; Potency, µM (doses to about 46.2 µM), most hits filed as inhibitors; actives 15% (n = 420,000); note: nearly all actives have a fitted effect of over 55% in size
#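 Growth of hTDP1-complemented DT40 Tdp1-knockout cells is measured by ATP luminescence after at least 48 hr compound exposure at 37 °C, with DMSO substituting for the 20 nM CPT used in the parallel screen.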
# TGFb SMAD3 inh: blocks TGF-b signaling; HepG2 CAGA-GFP TGF-b/SMAD3 reporter, GFP fluorescence, 18 h; TGF-beta stimulated, 500 pg/mL final; Potency, µM (series often up to 46.1 µM), actives largely listed as inhibitors; actives 1.2% (n = 410,000); note: nearly all actives have a fitted effect of over 65% in size
#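 Per well, imaged GFP fluorescence of HEPG2 CAGA-GFP cells gives the signal; cells get compound, then TGF-beta (500 pg/mL final), 18 h at 37 degrees C; %Activity versus -TGF-beta and +DMSO controls.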
# S2 tox: cell viability loss in ATXN counter-screen; Potency, µM (highest dose often 56.7 µM), usual class: cytotoxic; S2 cells (HEK-293 line with an ATXN2-luciferase reporter) viability, CellTiter-Fluor protease fluorescence, 24 h; actives 0.49% (n = 400,000); note: nearly all actives have a fitted effect of over 40% in size
# Hits are given with their value; i = inactive; ? = inconclusive; nt = no result given; ! = not confirmed by another sample; [ ] = remark or other dose. Calls come from the whole dose curve; as a rule, active = well fitted curve in the direction sought with a large enough effect; inconclusive = small, poorly fitted or top-dose-only effect, or another doubt; inactive = no such curve, though single readings can be large; an effect the other way counts as inactive or inconclusive.
SMILES,TDP1 cell CPT,HepG2 viability,ATXN2 expr inh,TDP1 cell noCPT,TGFb SMAD3 inh,S2 tox
Cc1ccc(CNC(=O)CN2C(=O)CCn3nc(-c4ccccc4)cc32)cc1,i,i,i,i,i,i
COc1ccc([C@H]2CC(=O)C=C(c3cc(C=O)ccc3OC)C2)cc1,4.6µM,i,i,5.8µM,?,i
O=C(C[n+]1cc(-c2ccccc2)n2c1CCCCC2)c1ccc(Br)cc1,21µM,i,i,23µM,i,i
Cc1ccc(Cc2cn3cc(-c4ccccc4)nc3s2)cc1,i,i,i,i,i,i
Cc1cc(C(F)F)n2nc(C(=O)Nc3sc4c(c3C(N)=O)CCC4)nc2n1,?,i,i,?,i,?
COc1ccc(C(=O)NC2CCCc3c2cnn3-c2ccccc2F)cc1OC (stereo not given),5.2µM,i,i,1.6µM,i,i
CCN(CC)C(=O)Nc1ccc(OCC(O)CNC(C)(C)C)c(C(C)=O)c1 (stereo not given),i,nt,i,i,nt,i
COC(=O)Nc1ccc(S(=O)(=O)NNC(=O)c2c(O)c3ccccc3[nH]c2=O)cc1,?,i,?,23µM,i,?
COc1ccc(C2c3cc(OC)c(OC)cc3CCN2C(=O)c2cccc([N+](=O)[O-])c2)cc1OC (stereo not given),i,i,nt,?,i,i
Cc1ccc(C)c(-n2c3nc(=O)[nH]c(=O)c-3cc3cc([N+](=O)[O-])ccc32)c1,1.16µM,i,?,0.82µM,?,?
Cc1ccc(C(=O)NCCn2cc(SCC(=O)Nc3cc(C)on3)c3ccccc32)cc1,?,i,i,?,i,i
CCOc1ccc(-c2nc(CSCC(=O)N3CCN(c4ccc(F)cc4)CC3)c(C)o2)cc1,i,i,i,i,i,i
O=C(COc1ccc2ccccc2c1)NNC(=O)c1cnccn1,23.1µM,i,i,23.1µM,i,i
O=C(CN1CCN(S(=O)(=O)N2CCOCC2)CC1)Nc1cc(Cl)ccc1Cl,i,i,i,?,i,i
Cc1cc(=O)c2c(O)c3c(O)cc(O)c4c5c(O)cc(O)c6c(O)c7c(=O)cc(C)c8c1c2c(c34)c(c65)c78,16.4µM,nt,nt,8.2µM,nt,nt
Cc1c(O)ccc2c1OC(C)(C)CC2,5.62µM,nt,nt,3.98µM,nt,nt
O=C(CCCN=C1NS(=O)(=O)c2ccccc21)OCc1ccccc1,i,i,i,?,i,i
Fc1ccccc1N1CCN(c2ncnc3c2nc2n3CCCCC2)CC1,?,i,i,?,i,i
CCCOP(=O)(c1ccc(N(C)C)cc1)C(O)c1ccc(N(C)C)cc1 (stereo not given),i,i,i,i,i,i
Cc1ccccc1Cn1c(C(=O)OC(C)C)cc2c1ccn2C,?,i,i,?,i,i
CCOc1cccc2sc(=NC(=O)c3ccco3)n(CC(=O)OC)c12,?,i,i,15µM,i,i
CC1(C)O[C@H]2[C@@H](O1)[C@@H](C(=O)Nc1ccccc1C(F)(F)F)O[C@@H]1OC(C)(C)O[C@@H]12,?,i,i,?,i,i
COc1ccc(C(NC(C)=O)c2c(O)ccc3ccccc23)cc1OC (stereo not given),i,i,i,i,i,i
Nc1nc(-c2nc3ccccc3[nH]2)cs1,23µM,i,i,?,i,i
CCN(CC1COc2ccccc2O1)C(=S)Nc1ccccc1 (stereo not given),?,i,i,2.8µM,i,i

# High-throughput results (PubChem)
